Source: PubChem BioAssay AID1159580 (chemical genetic matrix, 2015)
Where “and” joins values, the source holds several entries; their conditions need not be identical. Equal entries are not always repeated. Screen size: about 5,500 compounds; about 2,000 (36%) were called active. Inconclusive results (about 18%) are left out. Rule as the data show it: active = normalized growth mostly below about 0.91 (no sharp cut-off); inconclusive = no clear call, values can overlap the other calls; inactive = mostly above about 0.92. The list shows a part of the results.

Experiment: chemical genetic growth profiling, strain panel (AID 1159580);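 also: tested at 20 µM; growth read once vehicle control cultures reached saturation at 30 °C; 1 = growth at the plate median or of vehicle wells; lower values mean less growth of the strain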
Details: S. cerevisiae deletion strains, growth OD

Measured: normalized growth

CN(C)[C@@H]1C(=O)C(C(N)=O)=C(O)[C@@]2(O)C(=O)C3=C(O)c4c(O)ccc(Cl)c4[C@@](C)(O)[C@H]3C[C@@H]12
inactive: locus YAL013W, strain DEP1, hits give low values 1.01 | locus YAL021C, strain ccr4, hits give low values 0.956 | locus YAL026C, strain drs2, hits give low values 0.983 | locus YAL030W, strain snc1, hits give low values 0.981 | locus YBL061C, strain skt5, hits give low values 0.98 | locus YBR009C, strain hhf1, hits give low values 0.979 | locus YBR021W, strain FUR4, hits give low values 0.961 | locus YBR023C, strain chs3, hits give low values 0.993 | locus YBR171W, strain sec66, hits give low values 0.979 | locus YBR229C, strain ROT2, hits give low values 1.01 | locus YBR231C, strain swc5, hits give low values 0.986 | locus YBR279W, strain paf1, hits give low values 0.987 | locus YCL011C, strain gbp2, hits give low values 0.967 | locus YCL016C, strain dcc1, hits give low values 0.967 | locus YCL029C, strain bik1, hits give low values 1.02 | locus YCL069W, strain vba3, hits give low values 0.986 | locus YCR088W, strain abp1, hits give low values 0.988 | locus YDL005C, strain med2, hits give low values 0.985 | locus YDL035C, strain GPR1, hits give low values 0.976 | locus YDL040C, strain nat1, hits give low values 0.983 | locus YDL074C, strain BRE1, hits give low values 0.968 | locus YDL101C, strain DUN1, hits give low values 1 | locus YDL185W, strain tfp1, hits give low values 1.01 | locus YDL192W, strain arf1, hits give low values 0.97 | locus YDR001C, strain nth1, hits give low values 0.969 | locus YDR069C, strain doa4, hits give low values 0.947 | locus YDR101C, strain arx1, hits give low values 0.996 | locus YDR137W, strain rgp1, hits give low values 0.957 | locus YDR150W, strain NUM1, hits give low values 1 | locus YDR159W, strain sac3, hits give low values 0.968 | locus YDR162C, strain NBP2, hits give low values 1 | locus YDR195W, strain ref2 0.945 | locus YDR297W, strain sur2, hits give low values 0.991 | locus YDR318W, strain mcm21, hits give low values 1 | locus YDR334W, strain swr1, hits give low values 0.968 | locus YDR335W, strain msn5, hits give low values 0.98 | locus YDR388W, hits give low values 1.01 | locus YDR392W, strain spt3, hits give low values 0.895 | locus YDR502C, strain sam2, hits give low values 1.01 | locus YEL003W, strain gim4, hits give low values 0.973 | locus YEL037C, strain rad23, hits give low values 0.983 | locus YEL061C, strain CIN8 (second series), hits give low values 0.986 | locus YEL061C, strain CIN8, hits give low values 0.996 | locus YER015W, strain faa2, hits give low values 0.977 | locus YER016W, strain bim1, hits give low values 0.984 | locus YER110C, hits give low values 1.01 | locus YER111C, strain swi4, hits give low values 0.977 | locus YER155C, strain BEM2 (second series), hits give low values 0.95 | locus YER155C, strain BEM2, hits give low values 1.02 | locus YER167W, strain BCK2, hits give low values 1.01 | locus YFR010W, strain ubp6, hits give low values 0.972 | locus YGL078C, strain dbp3, hits give low values 0.994 | locus YGL086W, strain mad1, hits give low values 0.981 | locus YGL167C, strain pmr1, hits give low values 0.959 | locus YGL173C, strain kem1, hits give low values 0.985 | locus YGL227W, strain vid30, hits give low values 0.984 | locus YGL240W, strain doc1, hits give low values 0.982 | locus YGL248W, strain PDE1, hits give low values 0.942 | locus YGL253W, strain hxk2, hits give low values 0.974 | locus YGR078C, strain PAC10, hits give low values 0.976 | locus YGR135W, strain pre9, hits give low values 0.994 | locus YGR252W, strain gcn5, hits give low values 1 | locus YHR013C, strain ard1, hits give low values 0.98 | locus YHR027C, strain rpn1, hits give low values 0.981 | locus YHR030C, strain SLT2, hits give low values 1.01 and 1.03 | locus YHR079C, strain IRE1 (second series), hits give low values 1.01 | locus YHR079C, strain IRE1, hits give low values 1.1 | locus YHR094C, strain hxt1, hits give low values 1.01 | locus YHR129C, strain ARP1, hits give low values 0.99 | locus YHR142W, strain chs7, hits give low values 0.986 | locus YHR200W, strain rpn10, hits give low values 0.987 | locus YIL066C, strain RNR3, hits give low values 0.922 | locus YIL073C, strain SPO22, hits give low values 0.976 | locus YIL125W, strain kgd1, hits give low values 0.998 | locus YIR030C, strain dcg1, hits give low values 1.01 | locus YJL092W, strain hpr5, hits give low values 0.971 | locus YJL095W, strain BCK1 (second series), hits give low values 0.971 | locus YJL095W, strain BCK1, hits give low values 0.981 and 1.04 | locus YJL115W, strain asf1, hits give low values 0.96 | locus YJL129C, strain trk1, hits give low values 0.991 | locus YJL134W, strain LCB3, hits give low values 1.01 | locus YJL154C, strain vps35, hits give low values 0.973 | locus YJL164C, strain tpk1, hits give low values 0.961 | locus YJL166W, strain qcr8, hits give low values 0.97 | locus YJL168C, strain set2, hits give low values 1 | locus YJL187C, strain SWE1 (second series), hits give low values 0.988 | locus YJR043C, strain POL32, hits give low values 0.971 | locus YJR066W, strain TOR1, hits give low values 0.972 | locus YJR075W, strain HOC1, hits give low values 1 | locus YKL009W, strain mrt4, hits give low values 1.02 | locus YKL068W, hits give low values 1 | locus YKL085W, strain MDH1 (second series), hits give low values 1.01 | locus YKL085W, strain MDH1, hits give low values 1.01 | locus YKL160W, strain elf1, hits give low values 0.962 | locus YKR001C, strain vps1, hits give low values 0.978 | locus YKR026C, strain gcn3, hits give low values 0.975 | locus YKR091W, strain srl3, hits give low values 0.985 | locus YLL001W, strain dnm1, hits give low values 0.976 | locus YLL026W, hits give low values 0.987 | locus YLL041C, strain sdh2, hits give low values 0.97 | locus YLR027C, strain aat2, hits give low values 0.987 | locus YLR039C, strain RIC1, hits give low values 1.01 | locus YLR058C, strain SHM2, hits give low values 0.998 | locus YLR102C, strain apc9, hits give low values 1.02 | locus YLR113W, strain HOG1, hits give low values 1.05 | locus YLR221C, strain rsa3, hits give low values 0.987 | locus YLR258W, strain gsy2, hits give low values 0.975 | locus YLR262C, strain YPT6 (second series), hits give low values 1.01 | locus YLR262C, strain YPT6, hits give low values 1.03 | locus YLR268W, strain sec22, hits give low values 0.992 | locus YLR320W, strain mms22, hits give low values 0.996 | locus YLR330W, strain CHS5, hits give low values 0.999 | locus YLR342W, strain FKS1 (second series), hits give low values 0.848 | locus YLR342W, strain FKS1, hits give low values 0.989 | locus YLR357W, strain rsc2, hits give low values 0.938 | locus YLR370C, strain arc18, hits give low values 0.96 | locus YLR371W, strain rom2, hits give low values 0.983 | locus YLR384C, strain iki3, hits give low values 0.995 | locus YLR418C, strain cdc73, hits give low values 0.988 | locus YML016C, strain PPZ1, hits give low values 0.998 | locus YML032C, strain rad52, hits give low values 0.988 | locus YML120C, strain ndi1, hits give low values 0.97 | locus YML124C, strain tub3, hits give low values 1.01 | locus YMR058W, strain fet3, hits give low values 0.965 | locus YMR078C, strain ctf18, hits give low values 1 | locus YMR125W, strain sto1, hits give low values 0.944 | locus YMR129W, hits give low values 0.983 | locus YMR205C, strain PFK2, hits give low values 0.989 | locus YMR223W, strain ubp8, hits give low values 0.985 | locus YMR231W, strain pep5, hits give low values 0.99 | locus YMR307W, strain GAS1, hits give low values 0.956 | locus YNL067W, strain RPL9B, hits give low values 0.991 | locus YNL071W, strain lat1, hits give low values 0.989 | locus YNL183C, strain NPR1, hits give low values 0.982 | locus YNL209W, strain ssb2, hits give low values 0.99 | locus YNL233W, strain BNI4, hits give low values 0.974 | locus YNL248C, strain rpa49, hits give low values 0.993 | locus YNL250W, strain rad50, hits give low values 1.01 | locus YNL271C, strain bni1, hits give low values 1.01 | locus YNL298W, strain CLA4, hits give low values 1.03 | locus YNL307C, strain MCK1, hits give low values 1.01 | locus YNL322C, strain KRE1 (second series), hits give low values 0.983 | locus YNR049C, strain mso1, hits give low values 0.968 | locus YNR052C, strain pop2, hits give low values 0.997 | locus YOL006C, strain TOP1, hits give low values 0.768 | locus YOL012C, strain htz1 1.03 | locus YOL147C, strain pex11, hits give low values 1.02 | locus YOR001W, strain rrp6, hits give low values 0.978 | locus YOR061W, strain CKA2, hits give low values 0.988 | locus YOR069W, strain VPS5, hits give low values 1 | locus YOR070C, strain gyp1, hits give low values 0.98 | locus YOR080W, strain dia2, hits give low values 0.974 | locus YOR083W, strain WHI5, hits give low values 0.952 | locus YOR106W, strain vam3, hits give low values 0.929 | locus YOR136W, strain idh2, hits give low values 1.03 | locus YOR144C, strain elg1, hits give low values 1.01 | locus YOR184W, strain ser1, hits give low values 1.02 | locus YOR231W, strain MKK1, hits give low values 1.05 | locus YOR265W, strain rbl2, hits give low values 0.989 | locus YOR270C, strain vph1, hits give low values 0.991 | locus YOR290C, strain snf2, hits give low values 0.941 | locus YOR316C, strain cot1, hits give low values 1.01 | locus YPL051W, strain arl3, hits give low values 0.984 | locus YPL055C, strain LGE1, hits give low values 0.96 | locus YPL078C, strain atp4, hits give low values 0.958 | locus YPL106C, strain sse1, hits give low values 0.929 | locus YPL240C, strain hsp82, hits give low values 0.981 | locus YPL241C, strain CIN2, hits give low values 0.997 | locus YPL256C, strain CLN2, hits give low values 1.03 | locus YPR119W, strain clb2, hits give low values 1.02 | locus YPR141C, strain kar3, hits give low values 1.01 | locus YPR163C, strain tif3, hits give low values 0.995 | locus YPR167C, strain met16, hits give low values 1.01 | strain wtn01, hits give low values 0.979
